# Only some compounds are listed: those with a hit (about 3.2% of all), similar ones and a draw of the others.
# Nrf2 inh: Nrf2 qHTS screen for inhibitors. A549 ARE-Fluc reporter, luciferase luminescence, 18-24 h. 360,000 compounds, 2.1% hits. Potency, µM (titrated, usually from 46 µM), without a hit: at the highest dose activity change, negative = inhibition, most hits filed as inhibitors; also: potency is read from the fitted curve at half-maximal effect; % is scaled to controls: 0 for no effect and ±100 for the full control effect; nearly all actives have a fitted effect of over 60% in size
#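 A549 ARE_Fluc cells, 5000/well, 5% FBS OPTI-MEM; compounds in dose-response, 18-24 h at 37 °C/5% CO2; CellTiter-Fluor viability read (Ex 405/Em 525), then BugLite luciferase luminescence = Nrf2 activity.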
# BRCA1 expr up: qHTS Assay to Identify Small Molecule Activators of BRCA1 Expression; MCF7-BRCA1-FFLuc reporter, luminescence, 48 h; response scale: scaled: vehicle 0%, 10 µM genistein 100%; Potency, µM (titrated, usually from 46.1 µM), inactives show at the top dose activation, most hits filed as activators; 380,000 compounds, 1.1% hits; also: potency is read from the fitted curve at half-maximal effect; nearly all actives have a fitted effect of over 80% in size
#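 Luminescence from a BRCA1-driven firefly luciferase in MCF7 cells was the read-out, taken 15 min after substrate addition following 48 h compound exposure at 37 °C. Data were normalized to a 10 microM genistein control and DMSO vehicle.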
# A549 viability: Nrf2 qHTS screen for inhibitors: counterscreen for cytotoxicity; A549 ARE-Fluc cells, CellTiter-Fluor viability, 18-24 h; Potency, µM (highest dose often 46 µM), without a hit: at the highest dose activity change, negative = cytotoxicity, hits mostly inhibitors; 390,000 compounds, 0.16% hits; also: potency is read from the fitted curve at half-maximal effect; % is scaled to controls: 0 for no effect and ±100 for the full control effect
#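 A549 ARE_Fluc cells in 5% FBS OPTI-MEM were exposed to compounds in concentration-response for 18-24 h at 37 deg C. Viability was read by CellTiter-Fluor fluorescence (Ex 405/Em 525) after 30 min, before the luciferase read.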
# Nrf2 activator: qHTS of Nrf2 Activators | Potency, µM (top dose mostly 46.1 µM), for the others: at the top dose activation, hits mostly activators | AREc32 ARE-luciferase reporter (MCF7-derived line), luminescence, 24 h | 410,000 compounds, 0.31% hits | AID 624171, 2012; also: potency is read from the fitted curve at half-maximal effect; % of control where 0% means no effect; nearly all actives have a fitted effect of over 65% in size
#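 Quantitative high-throughput format: AREc32 reporter cells, 1000 per well, received compound by pin transfer and were incubated 24 hr at 37 deg C, 5% CO2, before Steady-Glo luminescence detection.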
# IL-2 act: qHTS of IL-2 Activators; 360,000 compounds, 0.065% hits; IL-2 activation reporter assay, cell-based qHTS; stimulated with anti-CD3/CD4/CD28 beads; in transgenic mouse T cells; activation, % (series mostly up to about 46 µM); in the data active = activation above about 50%; inconclusive = mostly about 30% to 49%; also: 0% is about no effect
#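 Unstimulated transgenic mouse T cells, 750 per well, received compound and, after 60 minutes, anti-CD3/anti-CD4 bead plus anti-CD28 stimulation. EGFP and DsRed were quantified after 18 hours.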
# p53 reactivator: qHTS assay for re-activators of p53 using a Luc reporter; H1299 p53-A138V BP100-luciferase reporter, luminescence, 24 h; Potency, µM (titrated, usually from 92.2 µM), for the others: at the top dose activity change, positive = activation, actives largely listed as activators; 320,000 compounds, 0.063% hits; also: potency is read from the fitted curve at half-maximal effect; % of control where 0% means no effect; nearly all actives have a fitted effect of over 45% in size
#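 p53-null H1299 cells stably carrying temperature-sensitive p53-A138V and a BP100-luciferase reporter were pinned with compounds (4-point, 1:5 series) and held 24 hrs at 37 deg C. Luminescence was read 10 min after detection reagent.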
# * hit, by the source's call; ? = inconclusive; · = no result shown; [ ] = dose if it differs, or a comment. Unless noted, calls follow the shape of the dose curve; as a rule, active = well fitted curve in the direction sought with a large enough effect; inconclusive = small, poorly fitted or top-dose-only effect, or another doubt; inactive = no such curve, though single readings can be large; an effect the other way counts as inactive or inconclusive.
SMILES,Nrf2 inh,BRCA1 expr up,A549 viability,Nrf2 activator,IL-2 act,p53 reactivator
O=C1CCc2cc(S(=O)(=O)Nc3cccc(Br)c3)ccc2N1,?,·,-2%,·,·,·
CC(C)(C)c1ccc(C(=O)Nc2cccc(C(=O)N3CCOCC3)c2)cc1,8.2µM*,?,?,2%,-1,2%
CC1CN(S(=O)(=O)c2cccc(C(=O)Nc3ccc4c(c3)CCC4)c2)CC(C)O1 (centres undefined),23µM*,-37%,-16%,3%,-4,16%
S=C(NC1CCCCC1)N1CCOCCOCCN(C(=S)NC2CCCCC2)CCOCCOCC1,16µM*,-77%,?,0%,-1,0%
CCC(=O)Nc1c(S(=O)(=O)c2ccccc2)c2nc3ccccc3nc2n1C(C)c1ccccc1 (centres undefined),18µM*,-47%,-24%,0%,-5,0%
c1ccc(-c2cnnc(-c3ccccn3)n2)cc1,?,4.5µM*,-1%,12%,-3,·
Cc1ccc(-c2cc(C(=O)Oc3ccccc3)c3cc(C)ccc3n2)cc1,0%,·,-4%,0%,·,·
Cc1ccccc1-c1nc(CS(=O)(=O)CC(=O)Nc2cccc(C(F)(F)F)c2)c(C)o1,-4%,-26%,-6%,0%,·,·
CCSc1nnc(NC(=O)c2csc(C)c2)s1,4%,5µM*,7%,4%,-1,?
CCCN1CCN(CCCNC(=S)Nc2ccc3nc(N4CCN(CC)CC4)cc(C)c3c2)CC1,16%,-12%,?,0%,0,8%
Cc1ccc2nc(NC(=O)COC(=O)CSc3nc(C)cc(C)n3)sc2c1,·,10µM*,-5%,1%,-2,?
Cc1cc(N2CCCC2)nc2ccc(NC(=S)NCCCN3CCC(C)CC3)cc12,-1%,-93%,9.2µM*,12%,-2,-4%
CN1CCc2c(OCC(=O)N3N=C(c4cccs4)CC3c3ccc(F)cc3)cccc2C1=O (centres undefined),?,-14%,-6%,4%,0,-12%
CCCC(=O)Oc1c(Sc2ccc(C)cc2)c(C)nn1-c1ccccc1,9%[9.27 µM],·,4%,3%,·,·
Cn1c(N)c(C(=O)COC(=O)Cc2c(F)cccc2Cl)c(=O)n(C)c1=O,-21%,-18%,9%,0%,6,0%
C[C@H]1CN([C@@H](C)CO)C(=O)c2cccc(NC(=O)Nc3ccc(C(F)(F)F)cc3)c2O[C@@H]1CN(C)C(=O)Nc1ccc(F)cc1,16µM*,-47%,?,-6%,-4,-2%
C=CCn1c(SCC(=O)Nc2sccc2C(N)=O)nc2ccc(Cl)cc2c1=O,?,-81%,?,10%,-1,-13%
CC(C)(C)c1ccc(OCCC(=O)Nc2cccc(S(=O)(=O)NC3=NCCCCC3)c2)cc1,18µM*,-60%,?,0%,-5,-4%
CCCn1c(NC(=O)c2ccccc2)nc2ccccc21,-10%,-72%,-18%,15%,-5,16%
Cc1noc(-c2ccc(N3CCC(C)CC3)c([N+](=O)[O-])c2)n1,?,?,1%,4%,·,·
N#Cc1ccc(OCC(O)CN2CCN(CC(O)COc3ccc(C#N)cc3)CC2)cc1 (centres undefined),?,-27%,3%,2%,1,2%
COc1ccc(-c2cc3nc(C)c(CCC(=O)NCCc4ccc(Cl)cc4)c(C)n3n2)c(OC)c1,?,-6%,?,0%,·,·
CCOC(=O)N1CCN(C(=O)c2cccc(S(=O)(=O)Nc3ccc(F)cc3)c2)CC1,-24%,-7%,-4%,0%,-1,·
c1ccc2sc(-c3ccncc3)nc2c1,?,?,-1%,3%,-1,14%
CCCC(O)(c1ccc(Cl)cc1)C(CN1CCOCC1)c1ccc(Cl)cc1 (centres undefined),18µM*,-76%,-11%,3%,0,-2%
SMILES,Nrf2 inh,BRCA1 expr up,A549 viability,Nrf2 activator,IL-2 act,p53 reactivator
O=c1oc2ccc3ccccc3c2cc1-c1nc2c(s1)CCc1ccccc1-2,2%,0%,10%,·,·,·
COc1ccc2o/c(=N\O)c(C(=O)Nc3ccccc3OC)cc2c1,-1%,15%,-5%,10%,1,16%
O=C(NCc1ccc2c(c1)OCO2)c1cccc(S(=O)(=O)N2CCCCC2)c1,15µM*,-22%,-9%,0%,0,-12%
CCN(CC)c1ccc(/C=C/C(=O)C2C(=O)C=C(C)OC2=O)cc1 (centres undefined),?,5.6µM*,1%,6%,11,?
O=C(NCC(c1cccnc1)N1CCN(c2ccccc2)CC1)OCc1ccccc1 (centres undefined),-20%,-28%,-4%,0%,0,1%
CC1(C)CCc2cc(O)ccc2O1,·,0%,·,·,·,·
COc1ccc(Cn2c(=O)[nH]c3cc(C(=O)N4CCN(c5ccccc5OC)CC4)ccc3c2=O)cc1,21µM*,-62%,-26%,0%,2,-4%
Cc1ccc(N2C(=O)C(Cl)=C(N3CCCCCC3)C2=O)c(C)c1,23µM*,1%,?,-1%,-6,3%
O=C(COc1ccc(Br)cc1)N1CCc2ccccc21,?,7.1µM*,0%,0%,-1,12%
O=C(Nc1ccccc1)c1cc(S(=O)(=O)NCc2ccncc2)ccc1Cl,18µM*,-32%,-4%,0%,-3,-16%
CCN(CC)C(=O)Cn1c(=O)n(Cc2ccc(C(=O)NCCCOC)cc2)c(=O)c2ccccc21,-13%,0%,-7%,0%,·,·
Cc1nc2ccccc2c2oc(C(=O)Nc3ccc(C(C)C)cc3)cc12,15µM*,-36%,?,-1%,-1,1%
COc1ccc(C2NC(=O)NC(C)=C2C(=O)Nc2cc(C)cc(C)c2)c(OC)c1 (centres undefined),-11%,8%,-1%,0%,·,·
NCCCN(Cc1ccc(Cl)c(Cl)c1)c1ccccn1,8%,-54%,-11%,·,·,·
Cc1ccc(OCC(=O)N2CCN(c3nnc(-c4ccc(C)cc4)c4ccccc34)CC2)cc1,18µM*,-81%,?,-1%,-4,-1%
Cc1c(C(=O)N2CCN(C)CC2)oc2c1C(=O)CC(C)(C)C2,9%,5%,2%,-1%,0,?
Cc1cccc(OCc2nnc(SCC(=O)N(c3ccccc3)C3CCS(=O)(=O)C3)o2)c1 (centres undefined),21µM*,11%,-13%,2%,0,13%
CCOc1ccc(NC(=O)c2nccnc2CO)cc1,10%,5.6µM*,-3%,0%,0,?
